Results from PubChem BioAssay AID1159580 (chemical genetic matrix, 2015).
Where “and” joins values, the source holds several entries; their conditions need not be identical. Identical values can stand only once. The campaign covered roughly 5,500 compounds. About 2,000 (36%) were called active. About 18% were inconclusive and are not listed. Rule as the data show it: active = normalized growth mostly below about 0.91 (no sharp cut-off); inconclusive = no clear call, values can overlap the other calls; inactive = mostly above about 0.92. This is one part of the list.

Assay: chemical genetic growth profiling, strain panel (AID 1159580);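 also: tested at 20 µM; growth read once vehicle control cultures reached saturation at 30 °C; 1 = growth at the plate median or of vehicle wells; lower values mean less growth of the strain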
Details: growth OD

Measured: normalized growth

NC1CC1c1ccccc1 (stereo not drawn)
inactive: S. cerevisiae deletion strains, locus YAL013W, strain DEP1, hits give low values 1.02 | S. cerevisiae deletion strains, locus YAL040C, strain CLN3, hits give low values 0.989 | S. cerevisiae deletion strains, locus YBR021W, strain FUR4, hits give low values 1.02 | S. cerevisiae deletion strains, locus YBR229C, strain ROT2, hits give low values 1.02 | S. cerevisiae deletion strains, locus YCL029C, strain bik1, hits give low values 0.985 | S. cerevisiae deletion strains, locus YCL061C, strain MRC1 (second series), hits give low values 1.01 | S. cerevisiae deletion strains, locus YDL035C, strain GPR1, hits give low values 1.02 | S. cerevisiae deletion strains, locus YDL074C, strain BRE1, hits give low values 1.05 | S. cerevisiae deletion strains, locus YDL101C, strain DUN1, hits give low values 1.03 | S. cerevisiae deletion strains, locus YDL134C, strain PPH21, hits give low values 1.02 | S. cerevisiae deletion strains, locus YDL185W, strain tfp1, hits give low values 0.989 | S. cerevisiae deletion strains, locus YDL192W, strain arf1, hits give low values 0.988 | S. cerevisiae deletion strains, locus YDR101C, strain arx1, hits give low values 0.976 | S. cerevisiae deletion strains, locus YDR150W, strain NUM1, hits give low values 1.02 | S. cerevisiae deletion strains, locus YDR162C, strain NBP2, hits give low values 1.03 | S. cerevisiae deletion strains, locus YDR318W, strain mcm21, hits give low values 0.979 | S. cerevisiae deletion strains, locus YDR363W, strain ESC2, hits give low values 0.946 | S. cerevisiae deletion strains, locus YDR388W, hits give low values 0.981 | S. cerevisiae deletion strains, locus YDR502C, strain sam2, hits give low values 0.995 | S. cerevisiae deletion strains, locus YEL061C, strain CIN8, hits give low values 1.01 | S. cerevisiae deletion strains, locus YER002W, strain NOP16, hits give low values 1.02 | S. cerevisiae deletion strains, locus YER110C, hits give low values 0.981 | S. cerevisiae deletion strains, locus YER155C, strain BEM2, hits give low values 1.01 | S. cerevisiae deletion strains, locus YER167W, strain BCK2, hits give low values 1.01 | S. cerevisiae deletion strains, locus YGL078C, strain dbp3, hits give low values 0.988 | S. cerevisiae deletion strains, locus YGL086W, strain mad1, hits give low values 0.975 | S. cerevisiae deletion strains, locus YGL248W, strain PDE1, hits give low values 1.03 | S. cerevisiae deletion strains, locus YGR078C, strain PAC10, hits give low values 1.02 | S. cerevisiae deletion strains, locus YGR135W, strain pre9, hits give low values 0.994 | S. cerevisiae deletion strains, locus YGR229C, strain SMI1, hits give low values 1.02 | S. cerevisiae deletion strains, locus YGR252W, strain gcn5, hits give low values 0.922 | S. cerevisiae deletion strains, locus YHR030C, strain SLT2, hits give low values 1.01 | S. cerevisiae deletion strains, locus YHR079C, strain IRE1 (second series), hits give low values 0.981 | S. cerevisiae deletion strains, locus YHR094C, strain hxt1, hits give low values 0.99 | S. cerevisiae deletion strains, locus YHR129C, strain ARP1, hits give low values 1.02 | S. cerevisiae deletion strains, locus YHR200W, strain rpn10, hits give low values 0.991 | S. cerevisiae deletion strains, locus YIL066C, strain RNR3, hits give low values 1.02 | S. cerevisiae deletion strains, locus YIL073C, strain SPO22, hits give low values 0.972 | S. cerevisiae deletion strains, locus YIL125W, strain kgd1, hits give low values 0.987 | S. cerevisiae deletion strains, locus YIR030C, strain dcg1, hits give low values 0.993 | S. cerevisiae deletion strains, locus YJL095W, strain BCK1, hits give low values 1.03 | S. cerevisiae deletion strains, locus YJL134W, strain LCB3, hits give low values 1.02 | S. cerevisiae deletion strains, locus YJL168C, strain set2, hits give low values 0.988 | S. cerevisiae deletion strains, locus YJL187C, strain SWE1 (second series), hits give low values 1.02 | S. cerevisiae deletion strains, locus YJR043C, strain POL32, hits give low values 0.992 | S. cerevisiae deletion strains, locus YJR075W, strain HOC1, hits give low values 1.01 and 1.03 | S. cerevisiae deletion strains, locus YKL009W, strain mrt4, hits give low values 1.01 | S. cerevisiae deletion strains, locus YKL068W, hits give low values 0.997 | S. cerevisiae deletion strains, locus YKL085W, strain MDH1 (second series), hits give low values 1.03 | S. cerevisiae deletion strains, locus YKL085W, strain MDH1, hits give low values 1.03 | S. cerevisiae deletion strains, locus YKL190W, strain CNB1, hits give low values 1.02 | S. cerevisiae deletion strains, locus YKR001C, strain vps1, hits give low values 0.987 | S. cerevisiae deletion strains, locus YLR039C, strain RIC1, hits give low values 1.06 | S. cerevisiae deletion strains, locus YLR058C, strain SHM2, hits give low values 1.02 | S. cerevisiae deletion strains, locus YLR102C, strain apc9, hits give low values 0.996 | S. cerevisiae deletion strains, locus YLR262C, strain YPT6, hits give low values 1.05 | S. cerevisiae deletion strains, locus YLR268W, strain sec22, hits give low values 0.989 | S. cerevisiae deletion strains, locus YLR330W, strain CHS5, hits give low values 1.01 | S. cerevisiae deletion strains, locus YLR342W, strain FKS1 (second series), hits give low values 0.994 | S. cerevisiae deletion strains, locus YLR371W, strain rom2, hits give low values 0.984 | S. cerevisiae deletion strains, locus YLR418C, strain cdc73, hits give low values 0.992 | S. cerevisiae deletion strains, locus YML016C, strain PPZ1, hits give low values 1.03 | S. cerevisiae deletion strains, locus YML032C, strain rad52, hits give low values 0.975 | S. cerevisiae deletion strains, locus YML124C, strain tub3, hits give low values 0.997 | S. cerevisiae deletion strains, locus YMR078C, strain ctf18, hits give low values 0.981 | S. cerevisiae deletion strains, locus YMR223W, strain ubp8, hits give low values 0.972 | S. cerevisiae deletion strains, locus YMR263W, strain SAP30, hits give low values 1.03 | S. cerevisiae deletion strains, locus YMR307W, strain GAS1, hits give low values 0.976 and 1.01 | S. cerevisiae deletion strains, locus YNL067W, strain RPL9B, hits give low values 1.03 | S. cerevisiae deletion strains, locus YNL128W, strain TEP1, hits give low values 1.03 | S. cerevisiae deletion strains, locus YNL153C, strain GIM3, hits give low values 1.03 and 0.972 | S. cerevisiae deletion strains, locus YNL175C, strain NOP13, hits give low values 0.999 | S. cerevisiae deletion strains, locus YNL197C, strain WHI3, hits give low values 1.01 | S. cerevisiae deletion strains, locus YNL224C, strain SQS1, hits give low values 1 | S. cerevisiae deletion strains, locus YNL233W, strain BNI4, hits give low values 1.02 | S. cerevisiae deletion strains, locus YNL250W, strain rad50, hits give low values 1.01 | S. cerevisiae deletion strains, locus YNL271C, strain bni1, hits give low values 0.978 | S. cerevisiae deletion strains, locus YNL298W, strain CLA4, hits give low values 0.996 | S. cerevisiae deletion strains, locus YNL307C, strain MCK1, hits give low values 0.979 | S. cerevisiae deletion strains, locus YNL322C, strain KRE1, hits give low values 1.02 | S. cerevisiae deletion strains, locus YNR052C, strain pop2, hits give low values 0.968 | S. cerevisiae deletion strains, locus YOL006C, strain TOP1, hits give low values 1.09 | S. cerevisiae deletion strains, locus YOL147C, strain pex11, hits give low values 0.989 | S. cerevisiae deletion strains, locus YOR061W, strain CKA2, hits give low values 1.02 | S. cerevisiae deletion strains, locus YOR069W, strain VPS5, hits give low values 1.01 | S. cerevisiae deletion strains, locus YOR083W, strain WHI5 (second series), hits give low values 1 | S. cerevisiae deletion strains, locus YOR136W, strain idh2, hits give low values 0.981 | S. cerevisiae deletion strains, locus YOR144C, strain elg1, hits give low values 0.984 | S. cerevisiae deletion strains, locus YOR184W, strain ser1, hits give low values 0.976 | S. cerevisiae deletion strains, locus YOR316C, strain cot1, hits give low values 0.992 | S. cerevisiae deletion strains, locus YPL055C, strain LGE1, hits give low values 1.06 and 0.992 | S. cerevisiae deletion strains, locus YPL241C, strain CIN2, hits give low values 1.02 | S. cerevisiae deletion strains, locus YPR119W, strain clb2, hits give low values 0.994 | S. cerevisiae deletion strains, locus YPR141C, strain kar3, hits give low values 0.99 | S. cerevisiae deletion strains, locus YPR163C, strain tif3, hits give low values 0.988 | S. cerevisiae deletion strains, locus YPR167C, strain met16, hits give low values 0.985 | S. cerevisiae deletion strains, strain wtn01, hits give low values 0.988 | S. cerevisiae strains, strain wild type, hits give low values 1.01
